Among all 5,500 compounds or so, about 2,000 (36%) were called active. Not shown: some 18% with an inconclusive outcome. Rule as the data show it: active = normalized growth mostly below about 0.91 (no sharp cut-off); inconclusive = no clear call, values can overlap the other calls; inactive = mostly above about 0.92. This is one part of the list.
Test: chemical genetic growth profiling, strain panel (AID 1159580);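 also: tested at 20 µM; growth read once vehicle control cultures reached saturation at 30 °C; 1 = growth at the plate median or of vehicle wells; lower values mean less growth of the strain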
Settings: S. cerevisiae deletion strains, growth OD

Measured: normalized growth

O=C1OC(CN2CCOCC2)CN1/N=C\c1ccc([N+](=O)[O-])o1 (stereo not drawn)
inactive: locus YHR030C, strain SLT2, stronger effect = lower value 0.93 | locus YHR079C, strain IRE1, stronger effect = lower value 0.948 | locus YJL095W, strain BCK1, stronger effect = lower value 0.952 | locus YJR066W, strain TOR1, stronger effect = lower value 0.844 | locus YLR113W, strain HOG1, stronger effect = lower value 1.03 | locus YNL183C, strain NPR1, stronger effect = lower value 0.856 | locus YOR231W, strain MKK1, stronger effect = lower value 0.931 | locus YPL256C, strain CLN2, stronger effect = lower value 0.961
